Records with an inconclusive call do not appear. The source made the active and inactive calls.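 The calls were made as follows: active = compounds whose fitted half-maximal viability loss lies within twice the top dose at every treatment time; inconclusive = the three treatment times give differing calls; inactive = inactive at every treatment time.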
Test: cytotoxicity in primary umbilical vein endothelium – cell-based, Alamar Blue fluorescence, 8-48 h, dry powder, cytotoxicity control for HRAS target identification, late-stage follow-up (AID 720612)

With Cc1onc(C(=O)N2CCN(C(c3ccncc3)c3ccncc3)CC2)c1[N+](=O)[O-] the outcome was “inactive”.

For CCC(=O)N(c1ccc(OC)c(Cl)c1)C(C(=O)NCCc1ccccc1)c1cccs1 (configuration not stated), the outcome was “inactive”.
